Inconclusive results are not listed. A number with no mark means an inactive call. The source made the active and inactive calls. The call rests on the fitted dose curve; in most records, active means well fitted inhibition curve with a large enough effect; inconclusive means small, poorly fitted or top-dose-only effect; inactive means flat fitted curve, though single readings scatter.
These compounds were tested on Zika virus NS2B-NS3 protease (assay: Primary screen GU AMC qHTS for Zika virus inhibitors (AID 1347154;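 further: 0% = no-inhibitor control and -100% = no-enzyme control; nearly all actives have a fitted effect of over 70% in size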)). Conditions: Zika NS2B-NS3 unlinked protease, AMC fluorogenic substrate; series mostly up to 54.1 µM; activity change, negative = inhibition: at the top concentration.
Summary of the method: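 Unlinked Zika NS2B hydrophilic domain–NS3 protease complex at 25 nM in 10 mM Tris-HCl pH 8.0, 0.01% Tween 20, with an AMC peptide substrate. Fluorescence change (340/450 nm) over 15 min at room temperature, normalized to controls, fitted to 4-parameter Hill.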

| Structure (SMILES) | activity change, negative = inhibition | Potency |
| --- | --- | --- |
| COC(=O)c1cc(Cl)ccc1OC | -3.12% | – |
| CCOC(=O)NNc1ccc(N(CC)CC(C)O)nn1 (stereo unspecified) | -5.12% | – |
| CCCc1ncc(C(=O)O)s1 | -3.21% | – |
| COc1cc2c(cc1OC)C(=O)CC2 | -9.3% | – |
| CN1Cc2cc(C(=O)N3CCC(C4CCNCC4)CC3)ccc2N[C@@H](CC(=O)O)C1=O | -7.09% | – |
| CC(C)CCCC(C)NCCC(C)C (stereo unspecified) | 0.862% | – |
| CCCC(=O)O[C@]1(C(=O)CC)CC[C@H]2[C@@H]3CCC4=CC(=O)CC[C@]4(C)[C@H]3[C@@H](O)C[C@@]21C | -5.29% | – |
| NCC(=O)O | – | inactive |
| CCOc1ccc(NS(=O)(=O)c2ccc(N)cc2)nn1 | 0.388% | – |
| NS(=O)(=O)c1cc2c(cc1Cl)CN(C1CCCCC1)C2=O | -7.03% | – |
| CCCCC(CC)COC(=O)c1ccccc1C(=O)O (stereo unspecified) | -9.51% [at 104 µM] | – |
| O=C(O)c1ccccc1Nc1cc(Cl)ccc1C(=O)O | -8.54% [at 25.8 µM] | – |
| CC(C)C(C)(C)C(C)(C)C(C)(C)S | -3.05% [at 104 µM] | – |
| COc1cc(OC)nc(O[C@H](C(=O)O)C(OC)(c2ccccc2)c2ccccc2)n1 | 6.08% | – |
| CC1(C)O[C@@H]2C[C@H]3[C@@H]4CCC5=CC(=O)C=C[C@]5(C)[C@@]4(F)[C@@H](O)C[C@]3(C)[C@]2(C(=O)CO)O1 | 2.36% | – |
| COC(=O)c1cc(S(N)(=O)=O)ccc1OC | 4.17% | – |
| COC(=O)c1c(Cl)c(Cl)c(C(=O)OC)c(Cl)c1Cl | -5.54% [at 104 µM] | – |
| CCCCCOc1ccccc1/C(=C\SC)n1ccnc1 | -8.08% | – |
| O=C(O)Cc1ccc(OCCNC[C@H](O)c2ccccc2)cc1 | – | inactive |
| OC1(c2ccccc2)CCNCC1 | 1.76% | – |
| CC(=O)N(CC(O)CO)c1c(I)c(C(=O)NCCO)c(I)c(C(=O)NCC(O)CO)c1I (stereo unspecified) | -2.46% | – |

Reference: PubChem BioAssay (NCATS)
